Experimental data reported in PubChem BioAssay (NCATS).
Results filed as inconclusive are left out. Active and inactive are the calls of the source. Calls come from the whole dose curve; as a rule, active = well fitted cell-killing curve with a large enough effect; inconclusive = small, poorly fitted or top-dose-only effect; inactive = flat fitted curve, though single readings scatter.

Assay: qHTS of pediatric cancer cell lines to identify multiple opportunities for drug repurposing: Primary screen for BT-12 cells (AID 1347101);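 note: plate controls were DMSO for no effect and bortezomib positive control for full effect; nearly all actives have a fitted effect of over 25% in size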
Conditions: BT-12 viability, CellTiter-Glo luminescence, 48 h; series mostly up to 57.3 µM; activity change, negative = cytotoxic: at the top concentration
Procedure, shortened: (§1)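 Cells (500-1,000/well) rested 5 h, then received compounds for 48 h; metabolically active cells were measured by CellTiter-Glo luminescence. Final concentrations spanned up to 46 µM (MIPE, 11-point) or 0.59 nM-46 µM (NPC, 8-point) in primary screens, 11-point in follow-ups.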

| SMILES | activity change, negative = cytotoxic |
| --- | --- |
| CCCc1c2oc(C(=O)O)cc(=O)c2cc2c(=O)cc(C(=O)O)n(CC)c12 | 9% (inactive) |
| CCO[C@H](Cc1ccc(OCCc2ccc(OS(C)(=O)=O)cc2)cc1)C(=O)O | 9.26% (inactive) |
| COc1cc(OC)nc(O[C@H](C(=O)O)C(OC)(c2ccccc2)c2ccccc2)n1 | -5.25% (inactive) |
| CN(C)CCCOC1(Cc2ccccc2)CCCCCC1 | 5.75% (inactive) |
| NS(=O)(=O)c1cc2c(cc1Cl)CN(C1CCCCC1)C2=O | 2.76% (inactive) |
| O=C1[C@@H]2[C@H]3CC[C@H](C3)[C@@H]2C(=O)N1CCCCN1CCN(c2ncccn2)CC1 | 0.809% (inactive) |
| CO[C@@]1(NC(=O)CSC[C@@H](N)C(=O)O)C(=O)N2C(C(=O)O)=C(CSc3nnnn3C)CS[C@@H]21 | 3.32% (inactive) |
| C/C(=N/NC(=O)c1ccncc1)C(=O)O | 13.2% (inactive) |
| CCCCCCCCCCCCCCCCCCN(C)C | -3.6% (inactive) |

Assay: qHTS of pediatric cancer cell lines to identify multiple opportunities for drug repurposing: Primary screen for Rh18 cells (AID 1347102); note: nearly all actives have a fitted effect of over 65% in size; note: potency is the fitted concentration of half-maximal effect; for activity change, negative = cytotoxic: % is set by controls: 0 for no effect and ±100 for the full control effect
Conditions: Rh18 rhabdomyosarcoma viability, CellTiter-Glo luminescence, 48 h; series mostly up to 46 µM; activity change, negative = cytotoxic: at the top concentration
Procedure, shortened: as §1

| SMILES | activity change, negative = cytotoxic | Potency |
| --- | --- | --- |
| C[C@@]12CCC[C@H]1[C@@H]1CC[C@H]3C[C@@H](O)CC[C@]3(C)[C@H]1CC2 | 6.84% (inactive) |  |
| CCOC(=O)OCC/C(SC(=O)OCC)=C(\C)N(C=O)Cc1cnc(C)nc1N | 8.27% (inactive) |  |
| CO/N=C(\C(=O)O)c1csc(NC(=O)CCl)n1 | 21.6% (inactive) |  |
| Nc1ncnc2nc[nH]c12 | 27.7% (inactive) |  |
| O=C(CCCl)NCc1ccccc1 | 13.8% (inactive) |  |
| Cc1nc(C2CCCCC2)c(-c2ccc(S(N)(=O)=O)c(F)c2)o1 | -12% (inactive) |  |
| CC1(C)O[C@@H]2C[C@H]3[C@@H]4CCC5=CC(=O)C=C[C@]5(C)[C@@]4(F)[C@@H](O)C[C@]3(C)[C@]2(C(=O)CO)O1 | 14.2% (inactive) |  |
| CC(C)(C)CC(=O)OCC(=O)[C@@]1(O)CC[C@H]2[C@@H]3CCC4=CC(=O)C=C[C@]4(C)[C@H]3[C@@H](O)C[C@@]21C | 4.55% (inactive) |  |
| O=C1Nc2cc(Cl)ccc2Oc2ccccc21 | -25.7% (inactive) |  |
| CC(COc1ccccc1)NN (stereo not given) | 11.1% (inactive) |  |
| CC(C)=CCC/C(C)=C/CC/C(C)=C/C(=O)OCC(=O)[C@@]1(O)CC[C@H]2[C@@H]3CCC4=CC(=O)C=C[C@]4(C)[C@H]3[C@@H](O)C[C@@]21C | 10.3% (inactive) |  |
| O=C(O)c1[nH]n(-c2ccc(S(=O)(=O)O)cc2)c(=O)c1N=Nc1ccc(S(=O)(=O)O)cc1 | 2.7% (inactive) |  |
| CC(CC(C#N)(c1ccccc1)C(C)C)N(C)C (stereo not given) | 7.81% (inactive) |  |
| CN(CC1(C)CCCO1)S(=O)(=O)c1ccc(Cl)c(S(N)(=O)=O)c1 (stereo not given) | 14% (inactive) |  |
| CC(=O)c1cc2ccccc2s1 | 4.49% (inactive) |  |
| O=c1[nH]c(=O)n([C@H]2O[C@H](CO)[C@@H](O)[C@@H]2O)cc1/C=C\Br | 17.2% (inactive) |  |

| SMILES | activity change, negative = cytotoxic | Potency |
| --- | --- | --- |
| O=C(c1ccco1)N1CCNCC1 | 11% (inactive) |  |
| CCOC(=O)NNc1ccc(N(CC)CC(C)O)nn1 (stereo not given) | 3.65% (inactive) |  |
| CCCCCCCCCCCC[N+](C)(C)Cc1ccccc1 |  | 2110 nM (active) |
| CC1CC(=O)NN=C1c1ccc(NCC(C)(C)NCC(O)COc2cc(Cl)ccc2C#N)cc1 (stereo not given) | -2.28% (inactive) |  |
| Clc1ccc2c(c1)Nc1ccccc1S2 | 6.55% (inactive) |  |
| CCC1(c2cnc[nH]2)Cc2ccccc2C1 | -1.29% (inactive) |  |
| O=[N+]([O-])c1cncn1CCN1CCOCC1 | 11.2% (inactive) |  |
| CCCc1c2oc(C(=O)O)cc(=O)c2cc2c(=O)cc(C(=O)O)n(CC)c12 | 9.38% (inactive) |  |
| CCO[C@H](Cc1ccc(OCCc2ccc(OS(C)(=O)=O)cc2)cc1)C(=O)O | 5.85% (inactive) |  |
| CN(C)CCCOC1(Cc2ccccc2)CCCCCC1 | 5.41% (inactive) |  |
| CCCCC(O)/C=C(C)/C=C/C=C/C(=O)N1CCCC1=O (stereo not given) | 5.71% (inactive) |  |
| O=C1[C@@H]2[C@H]3CC[C@H](C3)[C@@H]2C(=O)N1CCCCN1CCN(c2ncccn2)CC1 | -1.05% (inactive) |  |
| CO[C@@]1(NC(=O)CSC[C@@H](N)C(=O)O)C(=O)N2C(C(=O)O)=C(CSc3nnnn3C)CS[C@@H]21 | 0.0655% (inactive) |  |
| C/C(=N/NC(=O)c1ccncc1)C(=O)O | 10.4% (inactive) |  |
| CCCCCCCCCCCCCCCCCCN(C)C | 2.48% (inactive) |  |
